FadD28 FP inh = M. tuberculosis FadD28 bisubstrate binding inhibition; FadD28 bisubstrate probe binding, fluorescence polarization; inhibition, % at 12.5 µM; 0.22% of 360,000 active; in the data active means inhibition above about 8.5%, passing the limit was not always enough
Y pestis TopoI = Y. pestis Topo-I inhibition via cleavage products. Y. pestis Topo-I cleavage product accumulation, plate reader. activity, % at 10 µM. 0.064% of 360,000 active; in the data active means activity above about 50%, passing the limit was not always enough
PfHsp40 rescue = rescue of PfHsp40-mediated yeast toxicity; S. cerevisiae expressing PfHsp40, growth rescue, ATP luminescence; growth rescue, % at 12.5 µM; 0.68% of 340,000 active; in the data active means growth rescue above about 28%, passing the limit was not always enough;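 further: yeast W303a lacking pdr1 and pdr3 grown in galactose medium; growth measured after three days at 30 °C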
Mtb BioA inh = inhibitors of Mycobacterium tuberculosis BioA enzyme | purified M. tuberculosis BioA enzyme, plate reader | inhibition, % at 9.99 µM | 0.096% of 360,000 active; in the data active means inhibition above about 40%
PrP 5UTR inh = inhibition of PrP 5' UTR reporter expression; cell-based PrP 5' UTR mRNA reporter, plate reader; AID 488862; inhibition, % (test concentration not listed); 0.35% of 340,000 active; in the data active means inhibition above about 52%; further: 0 = median of the neutral control wells
Starred values were filed as active, the others as inactive; ? = inconclusive; / = no result shown. Most compounds without a hit are left out; they make up all but 1.1% or so of the library.

SMILES | FadD28 FP inh | Y pestis TopoI | PfHsp40 rescue | Mtb BioA inh | PrP 5UTR inh
O=C1c2ccccc2C(=O)c2c(NCCCN(CCO)CCO)cccc21 | 1.4 | -29.3 | 1.4 | / | -28.3
O=C(C[C@H]1C=C[C@@H](NC(=O)NC2CCCC2)[C@H](CO)O1)NCc1ccc(F)cc1 | / | / | / | -1.4 | /
Cc1ccc2oc(/N=C(\N)NC(=O)C3CC3)nc2c1 | -3.7 | 1.5 | 3.7 | -0.8 | -34.5
COc1cc(C=NNc2ccc(S(=O)(=O)Nc3ccccc3C(=O)O)cc2[N+](=O)[O-])ccc1O | 49.7* | -12.3 | 9.7 | 9.7 | -10.2
C[C@@H]1CN([C@H](C)CO)C(=O)c2cc(C#CCc3ccccc3)cnc2O[C@@H]1CN(C)Cc1ccc(C(=O)O)cc1 | / | / | / | -2.1 | /
CCc1cccc2c(C(=O)COC(=O)c3cccc(S(=O)(=O)N(C)C4CCCCC4)c3)c[nH]c12 | 21.7* | 3.7 | 0.3 | / | -18.3
COc1ccccc1NS(=O)(=O)c1cccc(-n2c(O)c(C=Nc3ccccc3C(=O)O)c3ccccc3c2=O)c1 | 19.7* | -1.0 | 1.9 | -1.8 | -13.2
COc1ccc(S(=O)(=O)NC2CC3CCC2C3)cc1 (configuration not stated) | 0.5 | 6.6 | 95.0* | -1.7 | -12.3
C[C@@H]1CCCCO[C@H](CN(C)S(=O)(=O)c2cccs2)[C@H](C)CN([C@@H](C)CO)C(=O)c2cc(NS(=O)(=O)c3ccc(Cl)cc3)ccc2O1 | / | / | / | -0.8 | /
Cc1ccccc1OCc1nc2ccccc2c(=O)n1/N=C/c1c[nH]c2ccccc12 | 1.5 | -13.8 | 0.1 | -0.9 | -71.0
Oc1c(N=Nc2nn[nH]n2)ccc2ccccc12 | 29.8* | / | / | / | /
CCc1ccc([C@@H]2CC=C(C(=O)O)[C@H](c3cccc(Cl)c3)N2S(=O)(=O)c2ccc(C)cc2)cc1 | -1.6 | 1.6 | 155.9* | 3.9 | -20.3
CCCCCc1ccc(OCCCC[n+]2ccccc2)c(CCCCC)c1 | -15.0 | -7.9 | 134.9* | / | -13.5
Cc1noc(C)c1S(=O)(=O)N(C)C[C@@H]1OCCCC[C@@H](C)Oc2ccc(NC(=O)NC3CCCCC3)cc2C(=O)N([C@@H](C)CO)C[C@H]1C | / | / | / | -1.2 | /
Cc1[nH]n(-c2ccccc2)c(=O)c1/C=N/NC(=O)c1ccc(O)cc1O | 0.4 | -2.3 | 51.6* | 2.1 | 5.3
COC(=O)C1=C(c2ccc(-c3ccccc3)c(F)c2)C[C@@H]2CC[C@H]1N2C(=O)N1CCCC1 | -7.2 | 36.6 | 28.6* | 2.4 | -11.8
CCCCCc1ccc(OCCCC[n+]2cccc(C)c2)c(CCCCC)c1 | -7.3 | -2.0 | 95.3* | / | -12.1
Cc1ccc(C(=O)/C=C/c2ccccc2[N+](=O)[O-])cc1 | -2.9 | 7.1 | 1.6 | / | -43.2
CNC1=C(N(C(C)=O)c2ccc(Br)cc2)C(=O)c2ccccc2C1=O | -0.2 | -10.6 | 76.8* | / | -44.0
Cc1ccc(COc2ccc(Br)cc2/C=N/O)cc1 | -2.7 | -8.3 | 449.9* | -1.3 | -78.6
C/C=C/c1ccc([C@@H]2[C@@H](CO)N(C(C)=O)[C@@H]2CNC(=O)c2ccccc2)cc1 | / | / | / | 5.3 | /
O=C(c1ccc2c(c1)OCO2)N1C[C@@H]2[C@H](c3ccccc31)[C@@H](CO)N2C(=O)CC1CC1 | / | / | / | 1.2 | /
O=C1C2ON(c3ccccc3)C(c3ccccn3)C2C(=O)N1c1ccc(Br)cc1 (configuration not stated) | 13.2* | -1.3 | 6.1 | -1.5 | -11.1
CSCCC(NC(N)=O)C(=O)NCc1ccc(Cl)cc1 (configuration not stated) | -1.2 | 8.9 | 80.4* | -0.8 | -22.7
CN1CCN(C2CCN(c3ccc(Nc4nnc(Cl)c(Nc5ccccc5S(C)(=O)=O)n4)c(OC(CF)CF)c3)CC2)CC1 | -2.1 | -31.8 | 329.3* | 0.3 | -26.4
SMILES | FadD28 FP inh | Y pestis TopoI | PfHsp40 rescue | Mtb BioA inh | PrP 5UTR inh
CCCCC/C=C/C1=CC(=O)C[C@H](c2ccc3c(c2)OCO3)C1 | -2.3 | 62.8* | 3.5 | 2.4 | -12.5
Cc1nc(C)c(-c2csc(Nc3ccc(O)c(C(=O)O)c3)n2)s1 | 17.5* | 3.4 | 0.6 | 2.8 | -40.6
COc1ccc(C(=O)N/N=C/c2c[nH]c3ccccc23)cc1 | -0.1 | -5.4 | 0.4 | 0.1 | -41.6
CCc1ccc(NC(=O)Cn2c(=O)oc3cc(S(=O)(=O)N4CCOCC4)ccc32)cc1 | -1.8 | -7.4 | 1.0 | -0.2 | 16.5
Brc1ccc(Cn2c(-c3ccc(Br)o3)nc3ccccc32)o1 | -12.0 | 11.0 | 55.6* | / | -29.6
CC1=C/C(=C(/c2cc(C)c(O)c(Br)c2)c2ccccc2S(=O)(=O)O)C=C(Br)C1=O | 2.4 | 60.4* | 2.8 | / | 10.7
O=C(O)c1ccc(Nc2nc(-c3cc4ccccc4oc3=O)cs2)cc1O | 30.2* | -16.4 | 1.5 | / | -15.4
C[C@@H]1CCCCO[C@H](CN(C)S(=O)(=O)c2cn(C)cn2)[C@H](C)CN([C@@H](C)CO)C(=O)c2cc(NS(=O)(=O)c3ccc(Cl)cc3)ccc2O1 | / | / | / | -4.8 | /
OC[C@@H]1[C@@H](c2ccc(-c3cccnc3)cc2)[C@H]2CN(CC3CCOCC3)CCCCN12 | / | / | / | 1.0 | /
CNC(=O)C[C@H]1CC[C@@H]2[C@H](COc3ccc(NC(=O)c4cnccn4)cc3C(=O)N2C)O1 | / | / | / | 34.6 | /
CCc1cc(=O)n2c([nH]c3ccccc32)c1C#N | -0.6 | -11.5 | 19.3 | -0.1 | -12.2
O=C1NC[C@@H](Cc2cccc3ccccc23)N(CCc2cc(C(F)(F)F)cc(C(F)(F)F)c2)C1=O | -6.8 | 15.2 | 43.7* | 0.6 | -10.6
O=S(=O)(c1ccccc1)N1C[C@@H]2[C@H](c3ccccc31)[C@@H](CO)N2Cc1ccc2c(c1)OCO2 | / | / | / | 2.0 | /
Cc1ccc(-n2ncc3c2CC(C)(C)CC3NC(=O)c2c(C)noc2C)cc1 (configuration not stated) | -2.0 | 18.0 | 91.0* | 2.9 | -5.4
Cc1[nH]n(-c2ncc(-c3ccccc3)s2)c(=O)c1C(c1ccc(Cl)cc1)C(C#N)C#N (configuration not stated) | 8.6* | -9.5 | -1.7 | / | -8.2
COc1ccc(Cn2c(O)c(C=Nc3ccccc3C(=O)O)c3ccccc3c2=O)cc1 | ? | 0.3 | -0.7 | 8.0 | -34.2
C[C@H](CO)N1C[C@H](C)[C@@H](CN(C)C(=O)c2ccccc2F)Oc2ncc(Br)cc2C1=O | / | / | / | 4.4 | /
CCC(=O)N(C1=C(NC)C(=O)c2ccccc2C1=O)C(C)C | -2.4 | 1.9 | 0.5 | / | -29.4
O=S(=O)(Nc1ccc(-n2cccc2)cc1)c1ccc(Cl)c(Cl)c1 | -3.0 | -8.5 | 65.7* | / | -34.4
O=C(NC1CC1)c1cccc(Nc2ccc(-c3ccc4c(c3)OCCO4)nn2)c1 | -1.7 | 3.2 | -0.9 | -1.7 | -35.2
C[C@H]1CN([C@@H](C)CO)C(=O)c2cccc(NC(=O)c3ccc(-c4nccs4)cc3)c2O[C@@H]1CN(C)Cc1ccc(Cl)c(Cl)c1 | / | / | / | 1.9 | /
O=C(COC(=O)c1ccccc1C(=O)c1ccccc1)Nc1ccc(SC(F)F)cc1 | -1.2 | 30.5 | 94.2* | / | -11.8
C[C@H](CO)N1C[C@H](C)[C@H](CN(C)Cc2ccc(Cl)c(Cl)c2)Oc2ccc(NC(=O)CCN3CCOCC3)cc2CC1=O | / | / | / | 0.8 | /
CCCC(=O)Nc1ccc2c(c1)C(=O)N(C)C[C@H](OC)[C@H](C)CN[C@@H](C)CO2 | / | / | / | -0.4 | /
CCOC(=O)C1=CN(Cc2cccc(Br)c2)S(=O)(=O)N(C)C1C (configuration not stated) | -0.1 | 40.6 | 39.6* | 0.1 | 46.8
C[C@@H]1CN([C@@H](C)CO)C(=O)c2cc(NS(=O)(=O)c3cn(C)cn3)ccc2O[C@H]1CN(C)Cc1ccc2c(c1)OCO2 | / | / | / | 0.2 | /
CC1=CC(=O)C=C(C)C1=NOS(=O)(=O)c1ccccc1 | -3.6 | -9.1 | 334.8* | -1.4 | -4.4
O=C(Nc1ccc2nn(-c3ccc(F)cc3)nc2c1)c1cccnc1 | -1.8 | -3.2 | 0.3 | / | -28.6
Oc1ccc(CN2CCCCC2)c2cccnc12 | -2.3 | -2.3 | 23.6 | -0.5 | -20.6
Cc1ccccc1Cn1cc(CCC(=O)N2CCOCC2)c2ccccc21 | -1.2 | 53.7* | 4.3 | / | -12.0

High-throughput results (PubChem)
